Assay results: PubChem BioAssay (NCATS)
Where “and” joins values, the source holds several entries; their conditions need not be identical. Equal entries are not always repeated. Results filed as inconclusive are left out. Entries that show only a call come without a potency. Calls of active or inactive are those of the source. Unless noted, calls follow the shape of the full dose curve. Numbered stars: 1 amine (or outer) side, 2 acyl side, 3 side chain; on linkers, the order of the positions; unused ones are H or OH. Bridge positions count the residues as written; N and C are the ends. Square brackets hold non-standard residues; d marks the D form. Peptide text beside a SMILES is read from it. * marks the point of attachment. ξ: configuration not given here. pTerphenylCO(4''-OnC5H11) = CCCCCOc1ccc(-c2ccc(-c3ccc(C(=O)*)cc3)cc2)cc1; ξOrn(4,5-diOH) = O=C(C(CC(O)C(O)N[*:3])N[*:1])[*:2]; ξhTyr(βξ-OH,γξ-OH) = NC(C(=O)O)C(O)C(O)c1ccc(O)cc1; ξPro(3ξ-OH,4ξ-Me) = CC1CNC(C(=O)O)C1O; Hyp = O=C(O)[CH]1C[CH](O)CN1

Legend:
[1] = Primary qHTS for Huh7 cytotoxicity: counterscreen for inhibitors of MERS-S pseudotyped particle cell entry (AID 1479147); settings: outcome: dose series up to 57.1 µM unless noted
[2] = Primary qHTS for inhibitors of MERS-S pseudo-typed particle cell entry (AID 1479149); settings: outcome: dose series up to 57.1 µM unless noted; also: nearly all actives have a fitted effect of over 60% in size; also: potency is read from the fitted curve at half-maximal effect
[3] = Primary qHTS for Vero E6 cytotoxicity: counterscreen for inhibitors of SARS-S pseudo-typed particle cell entry (AID 1479150); settings: outcome: dose series up to 57.1 µM unless noted
[4] = MultiTox-Fluor Cytotoxicity Assay - LYMP1-002 - Dead Cells (AID 960; active = well fitted curve in the direction sought with a large enough effect; an effect the other way counts as inactive or inconclusive; also: potency is read from the fitted curve at half-maximal effect; nearly all actives have a fitted effect of over 60% in size)
In short: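 Readout: fluorescence at 485/520 from cell-impermeant bis-AAF-R110 cleaved by proteases leaking from damaged cells. LYMP1-002 lymphoblastoid line, 16 hr compound treatment at 37 C, concentration-response in qHTS format; Hill-equation AC50 values.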

[5] = biological target: Bile acid receptor (Homo sapiens) (UniProt Q96RI1); test: qHTS assay for small molecule agonists of farnesoid X receptor signaling (AID 588527); settings: HEK293T FXR-UAS-bla, beta-lactamase ratio, 16 h; stronger effect = higher value
Chain of Bile acid receptor (Homo sapiens) (Q96RI1 whole entry, looked up): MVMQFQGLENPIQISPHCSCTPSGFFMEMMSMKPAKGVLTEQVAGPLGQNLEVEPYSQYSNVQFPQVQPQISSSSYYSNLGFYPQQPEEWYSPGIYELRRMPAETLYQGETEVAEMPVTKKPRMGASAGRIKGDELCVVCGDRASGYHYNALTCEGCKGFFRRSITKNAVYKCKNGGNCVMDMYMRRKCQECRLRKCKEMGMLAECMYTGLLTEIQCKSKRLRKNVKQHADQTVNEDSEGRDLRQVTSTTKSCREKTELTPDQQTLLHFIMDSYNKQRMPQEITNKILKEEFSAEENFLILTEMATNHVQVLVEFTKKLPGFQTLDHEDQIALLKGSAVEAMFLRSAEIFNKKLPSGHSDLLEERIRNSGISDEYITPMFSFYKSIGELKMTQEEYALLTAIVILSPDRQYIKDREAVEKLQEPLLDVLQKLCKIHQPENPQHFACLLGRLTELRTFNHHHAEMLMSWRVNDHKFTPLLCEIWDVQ
In short: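 FXR-UAS-bla HEK293T cells (10% dialyzed FBS) preincubated 5-7 h at 37 C, then compounds at up to 92 uM for 16 h at 37 C. CCF4 beta-lactamase read-out after 2 h RT. Normalized to chenodeoxycholic acid (100 uM) and DMSO; Hill fit gave EC50 and efficacy.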

[6] = Primary qHTS for inhibitors of SARS-S pseudo-typed particle cell entry (AID 1479145); settings: outcome: dose series up to 57.1 µM unless noted; also: nearly all actives have a fitted effect of over 45% in size
[7] = Primary qHTS to identify inhibitors of SARS-CoV-2 cell entry (AID 1645846); settings: SARS-CoV-2 pseudovirus cell entry assay, luminescence; activity change, negative = inhibition: at 57.1 µM (top of the series) unless noted; also: nearly all actives have a fitted effect of over 45% in size; also: potency is read from the fitted curve at half-maximal effect
In short: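 Entry measured by luciferase signal 48 h after adding SARS-CoV-2-S pseudotyped MLV particles to HEK293-ACE2 cells preincubated 1 h with compounds. Normalisation: bald particles and spike particles.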

[8] = Confirmatory qHTS to identify inhibitors of SARS-CoV-2 cell entry (AID 1645844); also: nearly all actives have a fitted effect of over 45% in size; also: potency is read from the fitted curve at half-maximal effect
In short: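 Luminescence entry read-out after 48 h: spike-pseudotyped MLV particles (Wuhan-Hu-1, 19-aa C-terminal truncation) added to compound-pretreated (1 h) HEK293-ACE2 cells; Data were normalised to bald PP and spike PP wells.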

[9] = Cytotoxicity counterscreen for inhibitors of SARS-CoV-2 cell entry (AID 1645845); settings: outcome: dose series up to 57.1 µM unless noted; also: nearly all actives have a fitted effect of over 50% in size
In short: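 ATP-content luminescence (ATPLite 1step, 15 min RT) read after 48 h compound exposure of Expi293F cells stably expressing human ACE2; normalized to cells-only wells and media-only wells.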

[10] = VSVG counterscreen qHTS to identify inhibitors of SARS-CoV-2 cell entry (AID 1645847); also: nearly all actives have a fitted effect of over 65% in size; also: potency is read from the fitted curve at half-maximal effect
In short: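 Luminescence read after 48 h infection at 37 C with VSV-G-pseudotyped MLV particles, following 1 h compound exposure of Expi293F cells stably expressing human ACE2; scaled between bald particle and VSV-G particle wells.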

[11] = qHTS Assay for Lipid Storage Modulators (AID 1519); settings: Drosophila S3 cells, BODIPY lipid droplet/cell ratio, laser cytometry, cells loaded with oleic acid
In short: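 Cells seeded at 5,000 per well were treated with compounds over a concentration series and loaded with oleic acid (400 uM, as added). Lipid droplet fluorescence (488 nm excitation, 500-530 nm channel) was read by laser-scanning cytometry and normalized to 20 uM Triacsin C.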

[12] = biological target: Peroxisome proliferator-activated receptor gamma (Homo sapiens) (UniProt P37231); test: qHTS assay for small molecule agonists of peroxisome proliferator-activated receptor gamma signaling (AID 588536; active = well fitted curve in the direction sought with a large enough effect in the signal ratio, with a control signal flat, not every such curve was filed as active; the % refers to the signal ratio)
Chain of Peroxisome proliferator-activated receptor gamma (Homo sapiens) (P37231 whole entry, looked up): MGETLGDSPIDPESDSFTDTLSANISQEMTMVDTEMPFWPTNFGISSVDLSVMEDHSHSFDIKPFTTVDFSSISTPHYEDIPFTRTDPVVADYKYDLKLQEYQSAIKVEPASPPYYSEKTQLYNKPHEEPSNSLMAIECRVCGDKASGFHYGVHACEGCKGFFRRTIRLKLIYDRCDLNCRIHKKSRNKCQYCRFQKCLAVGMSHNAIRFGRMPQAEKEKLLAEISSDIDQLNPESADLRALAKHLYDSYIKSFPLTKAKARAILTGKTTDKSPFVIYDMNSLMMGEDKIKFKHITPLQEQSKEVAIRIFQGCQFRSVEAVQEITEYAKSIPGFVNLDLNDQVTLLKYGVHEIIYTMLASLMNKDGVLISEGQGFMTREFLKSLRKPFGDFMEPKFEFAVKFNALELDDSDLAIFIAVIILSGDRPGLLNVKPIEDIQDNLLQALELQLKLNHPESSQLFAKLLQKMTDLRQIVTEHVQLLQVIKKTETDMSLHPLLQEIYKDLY
In short: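 Cells were plated and held 6–6.5 h at 37 C, then compounds were added as a titration series. After a further 16 h, CCF4 dye was loaded for 2 h at room temperature and emission at 460/530 nm recorded.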

[13] = S16 Schwann cell PMP22 intronic element firefly luciferase assay (AID 624032; active = well fitted curve in the direction sought with a large enough effect; an effect the other way counts as inactive or inconclusive; also: potency is read from the fitted curve at half-maximal effect; nearly all actives have a fitted effect of over 30% in size)
In short: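 Luciferase reporter of PMP22 intronic-element expression in stably transfected S16 rat Schwann cells, read by ONE-Glo luminescence after 24 h compound exposure at 37 C. Activity scaled between DMSO (0%) and positive-control PTC124; concentration-effect curves quality-classified.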

[14] = qHTS assay for small molecule agonists of the antioxidant response element (ARE) signaling pathway (AID 651741; active = well fitted activation curve with a large enough effect in the signal ratio; the % refers to the signal ratio; also: potency is read from the fitted curve at half-maximal effect)
In short: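 Agonist activity is measured as ARE-driven beta-lactamase expression in a stable HepG2 reporter line, using 16 h compound treatment at 37 C and a FRET substrate fluorescence readout after 2 h.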

[15] = qHTS assay for small molecule agonists of the antioxidant response element (ARE) signaling pathway measured by Nrf2-dependant transcriptional activity (AID 720636; active = well fitted curve in the direction sought with a large enough effect in the repeat runs; an effect the other way counts as inactive or inconclusive)
In short: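 ARE-luc HepG2 cells carrying an Nrf2-responsive luciferase reporter, in medium with 1% dialyzed FBS, exposed to compound for 16 hr at 37 C, 5% CO2. Luminescence read 30 min after ONE-Glo addition.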

[16] = Confirmatory qHTS for VERO E6 Cytotoxicity Assay: Counterscreen for SARS-CoV-2 CPE Assay (AID 1508605); also: nearly all actives have a fitted effect of over 60% in size

For `C=CC(=O)N1CCCC(n2nc(-c3ccc(Oc4ccccc4)cc3)c3c(N)ncnc32)C1` (stereo unspecified), the Potency [1] was “inactive”, the Potency [2] was “inactive” and the Potency [3] was “inactive”.
In the case of `CC(=O)N(CC(C)C(=O)O)c1c(I)cc(I)c(N)c1I` (stereo unspecified), the Potency [1] is reported as “inactive”, the Potency [2] is reported as “inactive” and the Potency [3] is reported as “inactive”.
In the case of `C[C@H]1O[C@@H](O[C@H]2[C@@H](O)C[C@H](O[C@H]3[C@@H](O)C[C@H](O[C@H]4CC[C@@]5(C)[C@H](CC[C@@H]6[C@@H]5C[C@@H](O)[C@]5(C)[C@@H](C7=CC(=O)OC7)CC[C@]65O)C4)O[C@@H]3C)O[C@@H]2C)C[C@H](O)[C@@H]1O`, the Potency [4] is reported as 1 µM (active), the activation [5] is reported as -4.19% (inactive) and the Potency [6] is reported as “inactive”. The Potency [2] was “inactive” and the activity change, negative = inhibition [7] was -96.3% and -94.1%.
For `CO[C@H]1C[C@@H]2CC[C@@H](C)[C@@](O)(O2)C(=O)C(=O)N2CCCC[C@H]2C(=O)O[C@H]([C@@H](C)C[C@@H]2CC[C@@H](O)[C@H](OC)C2)CC(=O)[C@H](C)/C=C(\C)[C@@H](O)[C@@H](OC)C(=O)[C@H](C)C[C@H](C)/C=C/C=C/C=C/1C`, the Potency [6] was “inactive”, the Potency [3] was “inactive” and the Potency [7] was 20 µM (active).
For `C[C@@H](c1nc(-c2ccc(C#N)cc2)cs1)[C@](O)(Cn1cncn1)c1cc(F)ccc1F`, the Potency [1] was “inactive” and the Potency [2] was 10 µM (active).
With `CC(=O)OC1CC(OC2C(O)CC(OC3C(O)CC(OC4CCC5(C)C(CCC6C5CCC5(C)C(C7=CC(=O)OC7)CCC65O)C4)OC3C)OC2C)OC(C)C1O` (stereo unspecified) the Potency [6] was “inactive”, the Potency [2] was “inactive” and the activity change, negative = inhibition [7] was -96.7%.
In the case of `CC[C@H](C)[C@@H]([C@@H](CC(=O)N1CCC[C@H]1[C@H](OC)[C@@H](C)C(=O)NCCc1ccccc1)OC)N(C)C(=O)[C@@H](NC(=O)[C@H](C(C)C)N(C)C)C(C)C`, the Potency [1] is reported as “inactive”.
In the case of `CN(C)CCC(O)(c1ccccc1)c1ccccc1Cl` (stereo unspecified), the Potency [1] is reported as “inactive”, the Potency [2] is reported as “inactive” and the Potency [3] is reported as “inactive”.
With `CO[C@H]1C[C@H](O[C@@H]2[C@H](C)O[C@H](O[C@@H]3/C(C)=C/C[C@@H]4C[C@@H](C[C@]5(C=C[C@H](C)[C@@H](C6CCCCC6)O5)O4)OC(=O)[C@@H]4C=C(C)C(O)[C@H]5OC/C(=C\C=C\[C@@H]3C)[C@]54O)C[C@@H]2OC)O[C@@H](C)[C@@H]1O` (stereo partly specified) the Potency [1] was “inactive”, the Potency [2] was “inactive” and the Potency [3] was “inactive”. The Potency [8] was 2.71 µM (active), the Potency [9] was “inactive” and the Potency [10] was 1.36 µM (active).
With `CN(C)C(=O)c1cc2cnc(Nc3ccc(N4CCNCC4)cn3)nc2n1C1CCCC1` the Potency [1] was “inactive”, the Potency [2] was “inactive” and the Potency [3] was “inactive”. For the same compound, the Potency [8] was “inactive”, the Potency [9] was “inactive” and the Potency [10] was “inactive”.
In the case of `COc1cc(CNC(=O)CCCC/C=C/C(C)C)ccc1O`, the activity change, negative = inhibition ([11]; at 57.5 µM (top of the series)) is reported as -5.1% (inactive) and 0.692% (inactive), the max response ([11]; measured here: cell count channel max response) is reported as -0.801% and 21.3% and the max response ([11]; measured here: lipid channel max response) is reported as -2.34% and 21.8%. For the same compound, the activation [5] was -2.84% (inactive) and 4.77% (inactive), the outcome [12] was “inactive” and the Potency [13] was 9.07 µM (active). The Potency [14] was 42.2 µM (active), the outcome [15] was “inactive” and the Potency [1] was “inactive”. The Potency [2] was “inactive”, the Potency [3] was “inactive” and the Potency [9] was “inactive”. The activity change, negative = inhibition [7] was -28.1% and -35.9%.
For `O=[N+]([O-])c1ccc(Oc2ccc(N=C=S)cc2)cc1`, the Potency [1] was “inactive”.
For `CCCCCCCCC=CCCCCCCCC(=O)NCCOC(=O)CC(C(=O)O)S(=O)(=O)O` (stereo unspecified), the Potency [6] was “inactive”, the Potency [3] was “inactive” and the Potency [9] was “inactive”.
In the case of `CCCCCOc1ccc(-c2ccc(-c3ccc(C(=O)NC4CC(O)C(O)NC(=O)C5C(O)C(C)CN5C(=O)C(C(C)O)NC(=O)C(C(O)C(O)c5ccc(O)cc5)NC(=O)C5CC(O)CN5C(=O)C(C(C)O)NC4=O)cc3)cc2)cc1` (stereo not drawn) ({pTerphenylCO(4''-OnC5H11)}-[ξOrn(4,5-diOH)]T[Hyp][ξhTyr(βξ-OH,γξ-OH)]T[ξPro(3ξ-OH,4ξ-Me)]; lactam 1-C; configuration not given here), the Potency [1] is reported as “inactive”, the Potency [2] is reported as 11.2 µM (active) and the Potency [3] is reported as “inactive”. For the same compound, the Potency [16] was “inactive”.
